Out of some 5,500 compounds screened, about 2,000 (36%) were called active. Another 18% or so got no clear call; they are omitted. No stated cut-off is given here; in the data, active means normalized growth mostly below about 0.91 (no sharp cut-off); inconclusive means no clear call, values can overlap the other calls; inactive means mostly above about 0.92. The list shows a part of the results.
Experiment: chemical genetic growth profiling, strain panel (AID 1159580);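 further: tested at 20 µM; growth read once vehicle control cultures reached saturation at 30 °C; 1 = growth at the plate median or of vehicle wells; lower values mean less growth of the strain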
Conditions: growth OD

Measured: normalized growth

CNC(=O)N(C)c1nnc(C(C)(C)C)s1
inactive: S. cerevisiae deletion strains, locus YJR075W, strain HOC1, active compounds read low 1.02 | S. cerevisiae deletion strains, locus YKL009W, strain mrt4, active compounds read low 1.04 | S. cerevisiae deletion strains, locus YKL068W, active compounds read low 1.01 | S. cerevisiae deletion strains, locus YKL085W, strain MDH1 (second series), active compounds read low 1.02 | S. cerevisiae deletion strains, locus YKL085W, strain MDH1, active compounds read low 1.02 | S. cerevisiae deletion strains, locus YKL160W, strain elf1, active compounds read low 0.992 | S. cerevisiae deletion strains, locus YKL190W, strain CNB1, active compounds read low 1.01 | S. cerevisiae deletion strains, locus YKR001C, strain vps1, active compounds read low 1.04 | S. cerevisiae deletion strains, locus YKR026C, strain gcn3, active compounds read low 0.991 | S. cerevisiae deletion strains, locus YKR091W, strain srl3, active compounds read low 0.974 | S. cerevisiae deletion strains, locus YLL001W, strain dnm1, active compounds read low 0.988 | S. cerevisiae deletion strains, locus YLL026W, active compounds read low 0.992 | S. cerevisiae deletion strains, locus YLL041C, strain sdh2, active compounds read low 0.98 | S. cerevisiae deletion strains, locus YLR027C, strain aat2, active compounds read low 0.973 | S. cerevisiae deletion strains, locus YLR039C, strain RIC1, active compounds read low 1.07 | S. cerevisiae deletion strains, locus YLR058C, strain SHM2, active compounds read low 1.01 | S. cerevisiae deletion strains, locus YLR102C, strain apc9, active compounds read low 1.03 | S. cerevisiae deletion strains, locus YLR221C, strain rsa3, active compounds read low 1.01 | S. cerevisiae deletion strains, locus YLR258W, strain gsy2, active compounds read low 0.975 | S. cerevisiae deletion strains, locus YLR262C, strain YPT6 (second series), active compounds read low 1.03 | S. cerevisiae deletion strains, locus YLR262C, strain YPT6, active compounds read low 1.09 | S. cerevisiae deletion strains, locus YLR268W, strain sec22, active compounds read low 1.02 | S. cerevisiae deletion strains, locus YLR320W, strain mms22, active compounds read low 1.03 | S. cerevisiae deletion strains, locus YLR330W, strain CHS5, active compounds read low 1.02 | S. cerevisiae deletion strains, locus YLR342W, strain FKS1 (second series), active compounds read low 1.07 | S. cerevisiae deletion strains, locus YLR342W, strain FKS1, active compounds read low 0.998 | S. cerevisiae deletion strains, locus YLR357W, strain rsc2, active compounds read low 0.972 | S. cerevisiae deletion strains, locus YLR370C, strain arc18, active compounds read low 0.983 | S. cerevisiae deletion strains, locus YLR371W, strain rom2, active compounds read low 1.02 | S. cerevisiae deletion strains, locus YLR384C, strain iki3, active compounds read low 1.01 | S. cerevisiae deletion strains, locus YLR418C, strain cdc73, active compounds read low 1.09 | S. cerevisiae deletion strains, locus YML016C, strain PPZ1, active compounds read low 1.01 | S. cerevisiae deletion strains, locus YML032C, strain rad52, active compounds read low 1.01 | S. cerevisiae deletion strains, locus YML120C, strain ndi1, active compounds read low 1.01 | S. cerevisiae deletion strains, locus YML124C, strain tub3, active compounds read low 1.01 | S. cerevisiae deletion strains, locus YMR058W, strain fet3, active compounds read low 0.977 | S. cerevisiae deletion strains, locus YMR078C, strain ctf18, active compounds read low 1.02 | S. cerevisiae deletion strains, locus YMR125W, strain sto1, active compounds read low 0.942 | S. cerevisiae deletion strains, locus YMR129W, active compounds read low 0.998 | S. cerevisiae deletion strains, locus YMR205C, strain PFK2, active compounds read low 0.969 | S. cerevisiae deletion strains, locus YMR223W, strain ubp8, active compounds read low 1.02 | S. cerevisiae deletion strains, locus YMR231W, strain pep5, active compounds read low 1.01 | S. cerevisiae deletion strains, locus YMR263W, strain SAP30, active compounds read low 1.02 | S. cerevisiae deletion strains, locus YMR307W, strain GAS1, active compounds read low 1.1 | S. cerevisiae deletion strains, locus YNL067W, strain RPL9B, active compounds read low 1.02 | S. cerevisiae deletion strains, locus YNL071W, strain lat1, active compounds read low 0.993 | S. cerevisiae deletion strains, locus YNL128W, strain TEP1, active compounds read low 1.01 | S. cerevisiae deletion strains, locus YNL153C, strain GIM3, active compounds read low 1.01 | S. cerevisiae deletion strains, locus YNL209W, strain ssb2, active compounds read low 1.01 | S. cerevisiae deletion strains, locus YNL233W, strain BNI4, active compounds read low 1.01 | S. cerevisiae deletion strains, locus YNL248C, strain rpa49, active compounds read low 0.995 | S. cerevisiae deletion strains, locus YNL250W, strain rad50, active compounds read low 1.02 | S. cerevisiae deletion strains, locus YNL271C, strain bni1, active compounds read low 1.03 | S. cerevisiae deletion strains, locus YNL298W, strain CLA4, active compounds read low 1.03 | S. cerevisiae deletion strains, locus YNL307C, strain MCK1, active compounds read low 1.02 | S. cerevisiae deletion strains, locus YNL322C, strain KRE1 (second series), active compounds read low 0.986 | S. cerevisiae deletion strains, locus YNL322C, strain KRE1, active compounds read low 1.01 | S. cerevisiae deletion strains, locus YNR049C, strain mso1, active compounds read low 0.974 | S. cerevisiae deletion strains, locus YNR052C, strain pop2, active compounds read low 1.03 | S. cerevisiae deletion strains, locus YOL006C, strain TOP1, active compounds read low 1.06 | S. cerevisiae deletion strains, locus YOL012C, strain htz1 1.29 | S. cerevisiae deletion strains, locus YOL147C, strain pex11, active compounds read low 1.01 | S. cerevisiae deletion strains, locus YOR001W, strain rrp6, active compounds read low 1.01 | S. cerevisiae deletion strains, locus YOR061W, strain CKA2, active compounds read low 1.01 | S. cerevisiae deletion strains, locus YOR069W, strain VPS5, active compounds read low 1 | S. cerevisiae deletion strains, locus YOR070C, strain gyp1, active compounds read low 1 | S. cerevisiae deletion strains, locus YOR080W, strain dia2, active compounds read low 0.998 | S. cerevisiae deletion strains, locus YOR083W, strain WHI5, active compounds read low 0.991 | S. cerevisiae deletion strains, locus YOR106W, strain vam3, active compounds read low 0.961 | S. cerevisiae deletion strains, locus YOR136W, strain idh2, active compounds read low 1.01 | S. cerevisiae deletion strains, locus YOR144C, strain elg1, active compounds read low 1.01 | S. cerevisiae deletion strains, locus YOR184W, strain ser1, active compounds read low 1.04 | S. cerevisiae deletion strains, locus YOR265W, strain rbl2, active compounds read low 0.994 | S. cerevisiae deletion strains, locus YOR270C, strain vph1, active compounds read low 1.01 | S. cerevisiae deletion strains, locus YOR290C, strain snf2, active compounds read low 0.959 | S. cerevisiae deletion strains, locus YOR316C, strain cot1, active compounds read low 1.02 | S. cerevisiae deletion strains, locus YPL051W, strain arl3, active compounds read low 1.01 | S. cerevisiae deletion strains, locus YPL055C, strain LGE1, active compounds read low 1.03 | S. cerevisiae deletion strains, locus YPL078C, strain atp4, active compounds read low 0.961 | S. cerevisiae deletion strains, locus YPL106C, strain sse1, active compounds read low 1.02 | S. cerevisiae deletion strains, locus YPL240C, strain hsp82, active compounds read low 0.994 | S. cerevisiae deletion strains, locus YPL241C, strain CIN2, active compounds read low 1.02 | S. cerevisiae deletion strains, locus YPR119W, strain clb2, active compounds read low 1.01 | S. cerevisiae deletion strains, locus YPR141C, strain kar3, active compounds read low 1.02 | S. cerevisiae deletion strains, locus YPR163C, strain tif3, active compounds read low 1.01 | S. cerevisiae deletion strains, locus YPR167C, strain met16, active compounds read low 1.03 | S. cerevisiae deletion strains, strain wtn01, active compounds read low 1.03 | S. cerevisiae strains, strain wild type, active compounds read low 1.01
